# Results: PubChem BioAssay AID518 (Sanford-Burnham Center for Chemical Genomics, 2006)
# In all, about 64,000 compounds went through this assay and about 55 (0.09%) were called active. The rule behind the calls is not given here. Not all results are given here.
# Molecular target: Alkaline phosphatase, tissue-nonspecific isozyme (Homo sapiens) (UniProt P05186)
# Assay: human TNAP enzyme inhibitors, biochemical, luminescent (AID 518);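 note: plate controls were vehicle for no effect and reference inhibitor for full effect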
# Conditions: purified TNAP enzyme, luminescent substrate readout; at 20 µM; stronger effect = higher value
# Sequence of Alkaline phosphatase, tissue-nonspecific isozyme (Homo sapiens) (P05186 whole entry, looked up): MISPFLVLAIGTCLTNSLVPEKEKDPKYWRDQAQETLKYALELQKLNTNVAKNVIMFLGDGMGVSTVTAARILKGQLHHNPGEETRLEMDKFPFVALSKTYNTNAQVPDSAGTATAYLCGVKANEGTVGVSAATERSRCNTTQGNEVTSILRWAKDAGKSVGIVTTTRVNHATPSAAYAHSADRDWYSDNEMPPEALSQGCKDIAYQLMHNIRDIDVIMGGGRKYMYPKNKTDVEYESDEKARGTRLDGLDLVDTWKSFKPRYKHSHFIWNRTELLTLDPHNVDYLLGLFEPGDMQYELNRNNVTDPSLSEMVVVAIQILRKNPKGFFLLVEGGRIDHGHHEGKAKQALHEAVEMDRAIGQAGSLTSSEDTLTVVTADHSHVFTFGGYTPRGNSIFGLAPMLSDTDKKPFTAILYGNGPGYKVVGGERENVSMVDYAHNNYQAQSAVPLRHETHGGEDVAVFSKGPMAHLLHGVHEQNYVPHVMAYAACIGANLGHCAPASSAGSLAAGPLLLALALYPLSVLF
row,Structure (SMILES),inhibition
1,CCN1C(=O)OC2(CCCCC2)C1(C)O (stereo not drawn),13% (inactive)
2,O=C(NCCN1CCOCC1)c1cc2ccccc2o1,9.4% (inactive)
3,Cc1cc2c(c(Sc3ccccc3)n1)C(=O)OC2,7.5% (inactive)
4,O=C(N1CCOCC1)N1CCN(CC(O)COc2ccc3ccccc3c2)CC1 (stereo not drawn),16.3% (inactive)
5,Cn1c2ccccc2c2nnc(SCN3C(=O)c4ccccc4C3=O)nc21,8.4% (inactive)
6,Cc1cc(C(=O)OCC(=O)Nc2nc(-c3ccccc3)cs2)c(C)o1,1.4% (inactive)
7,O=c1c2ccccc2nc2n1CCCS2,4.5% (inactive)
8,COc1cc2[nH]c3c(N4CCN(c5ccc(Cl)cc5)CC4)ncnc3c2cc1OC,5.3% (inactive)
9,O=C(CCC(=O)c1ccc(F)cc1)OC1CCOC1=O (stereo not drawn),6.6% (inactive)
10,COc1ccccc1N1CCN(C(=O)CSc2ccc3c(C)cc(C)nc3n2)CC1,10.2% (inactive)
11,Oc1ccccc1Oc1ncc(Br)c(N2CCOCC2)n1,-1.3% (inactive)
12,C/C(N)=C(/C#N)C(=O)CSc1ncnc2ccccc12,5.5% (inactive)
13,COc1ccccc1-c1nc(SCC(=O)O)n[nH]1,4.7% (inactive)
14,Cc1nc2sc(C(c3cccc(F)c3)N3CCCC(C)C3)c(O)n2n1 (stereo not drawn),5.8% (inactive)
15,COc1ccc(OC)c2c1CCC2=O,8.1% (inactive)
16,CN(CCCNC(=O)C1CCC(=O)N1Cc1ccc(F)cc1)c1ccccc1 (stereo not drawn),1.1% (inactive)
17,Cc1cc(C(=O)NCCN2CCN(c3cccc(Cl)c3)CC2)n(-c2ccccc2)n1,10.8% (inactive)
18,CCc1c(C)[nH]c2ccc(C)cc2c1=O,7.8% (inactive)
19,CCCCn1c(NCCN(C)C)nc2c1c(=O)[nH]c(=O)n2C,-1% (inactive)
20,O=C(CSc1oc(-c2ccccc2)nc1S(=O)(=O)c1ccc(F)cc1)NCC1CCCO1 (stereo not drawn),1.7% (inactive)
21,O=C(COc1ccc(S(=O)(=O)N2CCOCC2)cc1)Nc1ccc2c(c1)OCCO2,-6.1% (inactive)
22,C=CCN1C(=O)C(O)(CC(=O)c2ccccc2)c2ccccc21 (stereo not drawn),7.7% (inactive)
23,CN(C)c1oc(-c2ccc(OCc3ccc(Cl)cc3)cc2)nc1C#N,5.2% (inactive)
24,O=C(c1ccc(CNS(=O)(=O)c2cccc(C(F)(F)F)c2)cc1)N1CCOCC1,19.5% (inactive)
25,CCn1cnc2sc(C(=O)N3CCN(Cc4ccc5c(c4)OCO5)CC3)c(C)c2c1=O,0.3% (inactive)

row,Structure (SMILES),inhibition
1,c1ccc(N2CCN(C3CCSC3)CC2)cc1 (stereo not drawn),13.5% (inactive)
2,COCCNc1ncnc2nc[nH]c12,8.7% (inactive)
3,CCOCCCNC(=O)C(c1ccc(C)cc1)N1CCOCC1 (stereo not drawn),-1% (inactive)
4,CS(=O)(=O)N(CC(=O)NCc1ccc2c(c1)OCO2)c1ccc(Cl)cc1,6.8% (inactive)
5,CCOc1ccc(CNc2ccc3c(c2)ncn3C)cc1,16.9% (inactive)
6,Cc1nccn1CCC(=O)O,5.3% (inactive)
7,CCc1ccccc1N1C(=O)C2CC(C)=C(C)CC2C1=O (stereo not drawn),5.3% (inactive)
8,Cc1cc(C(=O)NC(C)c2ccncc2)cs1 (stereo not drawn),3.5% (inactive)
9,Cc1ccc(S(=O)(=O)Cn2nnnc2C(c2ccc(F)cc2)N2CCCCC2)cc1 (stereo not drawn),3.5% (inactive)
10,CCCCCC(=O)N1CCN(CCN=CC2=C(O)CC(c3ccco3)CC2=O)CC1 (stereo not drawn),8% (inactive)
11,O=C(NCCN1CCOCC1)C1CCN(c2nc3ccccc3o2)CC1,7.3% (inactive)
12,CCCc1ccc(S(=O)(=O)NCCc2ccncc2)cc1,10.5% (inactive)
13,CCc1ccc2[nH]c(=O)c(C(c3nnnn3CC3CCCO3)N3CCCc4ccccc43)cc2c1 (stereo not drawn),19.5% (inactive)
14,COc1cc(C2C3CN(C)CC=C3C(C#N)=C(N)C2(C#N)C#N)ccc1OC(C)C (stereo not drawn),-0.1% (inactive)
15,CC1c2nc3ccccc3n2C(CC(=O)NCc2ccccn2)C(=O)N1Cc1ccccc1 (stereo not drawn),12.3% (inactive)
16,Cc1onc(-c2c(F)cccc2Cl)c1C(=O)Nc1cccc2nsnc12,13.1% (inactive)
17,COc1cc(C)nc(OCCNC(=O)COc2ccc(Cl)cc2Cl)n1,13.3% (inactive)
18,COc1ccc(CNS(=O)(=O)c2ccc(C3CNC(=O)C3)cc2)cc1 (stereo not drawn),8.2% (inactive)
19,O=C(CSc1nnc2scc(-c3ccccc3)n12)N1CCCc2ccccc21,5.3% (inactive)
20,C=CCOc1ccccc1C1C2=C(CC(C)(C)CC2=O)Nc2c1c(=O)n(C)c(=O)n2C (stereo not drawn),4.4% (inactive)
21,COC(=O)N(C)CCCC1(C)C(=O)N(C)c2ccc(O)cc21 (stereo not drawn),8.6% (inactive)
22,c1ccc(CSc2nncn2-c2ccccn2)cc1,17.8% (inactive)
23,Cc1ccnc(NS(=O)(=O)c2cccs2)c1,14.5% (inactive)
24,CCCc1noc2c1C(c1ccoc1)C(C#N)=C(N)N2 (stereo not drawn),15.5% (inactive)
25,CCN(CC)CCCN1C(=O)C(=O)/C(=C(/O)c2ccc3c(c2)OCCO3)C1c1ccc(C)o1 (stereo not drawn),6.3% (inactive)

row,Structure (SMILES),inhibition
1,c1ccc(CCc2nn3c(Cn4cnc5ccccc54)nnc3s2)cc1,10.8% (inactive)
2,CCn1c2ccccc2c2nnc(SCC(=O)c3ccccc3)nc21,14.3% (inactive)
3,CC(C)(CNS(=O)(=O)c1ccc(F)cc1)CNS(=O)(=O)c1ccc(F)cc1,10.8% (inactive)
4,COc1ccc(CN(Cc2cc3cc4c(cc3[nH]c2=O)OCO4)C(=O)NC2CCCCC2)cc1,6.8% (inactive)
5,O=C(NCc1ccco1)C(c1ccco1)N(CCc1ccccc1)C(=O)Cn1nnc2ccccc21 (stereo not drawn),12.6% (inactive)
6,Cc1ccc(N2C(=O)C3C(C2=O)C(C(=O)c2ccc(Cl)cc2)N2CCCC32)cc1 (stereo not drawn),12% (inactive)
7,CCOC(=O)c1cccnc1SCC(=O)N(C)c1ccccc1,-1.1% (inactive)
8,O=C(Nc1c(Cl)cc(Cl)cc1C(=O)NCC1CCCO1)c1ccco1 (stereo not drawn),5.4% (inactive)
9,COC(=O)c1nc(NC(=O)C(C)C)n[nH]1,5.3% (inactive)
10,COc1ccc2c(=O)c3c(=O)n(Cc4ccco4)c(-c4ccc(C)cc4)nc3oc2c1,9.7% (inactive)
11,Cc1ccc(OCCn2c(=O)cnc3ccccc32)cc1,3.3% (inactive)
12,CC1CCN(S(=O)(=O)c2cccc(C(=O)Nc3ccccn3)c2)CC1,24.3% (inactive)
13,CCN1C(=O)C(Cc2nc3ccccc3c(=O)n2C)c2ccccc21 (stereo not drawn),10.6% (inactive)
14,COCc1[nH]nc2c1C(c1ccc(OC)c(OC)c1)C(C#N)=C(N)O2 (stereo not drawn),7.1% (inactive)
15,COCc1[nH]nc2c1C(c1ccc(OC)cc1)C(C#N)=C(N)O2 (stereo not drawn),16.1% (inactive)
16,COc1ccccc1C1C2C(=O)N(c3ccccc3)C(=O)C2ON1c1ccccc1 (stereo not drawn),-0.2% (inactive)
17,O=c1[nH]c(-c2ccccc2O)nc2c1CCCC2,8.8% (inactive)
18,Cc1ccc(NC(=O)c2cc(-c3ccco3)on2)cc1,8.1% (inactive)
19,O=C(CN1CCC(n2nnc3cc(F)ccc32)CC1)Nc1ccccc1N1CCOCC1,6.7% (inactive)
20,COc1ccc(S(=O)(=O)Nc2cc(Cl)ccc2OC)cc1,14.2% (inactive)
21,O=c1cc(-c2ccccc2)nc2nc(COc3ccccc3)[nH]n12,1.9% (inactive)
22,O=C(NCc1ccccc1)c1cc(=O)nc2sc(-c3ccccc3)nn12,9.8% (inactive)
23,CCn1c(CNC(=O)c2cccs2)nnc1SCC(=O)NCCc1ccccc1,14% (inactive)
24,C=CCN1C(=O)CS/C1=N/c1nccs1,8.1% (inactive)
25,O=C1c2ccccc2C(=O)N1c1n[nH]c(CCc2ccccc2)n1,22.8% (inactive)

row,Structure (SMILES),inhibition
1,O=C1C2C3C=CC(C3)C2C(=O)N1c1n[nH]c(CCc2ccccc2)n1 (stereo not drawn),36.8% (inactive)
2,Cc1ccc(NC(=O)Cn2cnc3c(=O)n(C)c(=O)n(C)c32)c(C)c1,3.9% (inactive)
3,CN(C)c1[nH]c(=O)c(C#N)c2c1CCN2Cc1ccccc1,11.1% (inactive)
4,CCOc1ccc(C2C(C#N)=C(N)Oc3nc[nH]c(=O)c32)cc1OC (stereo not drawn),4.4% (inactive)
5,O=C(CC(Nc1ccccc1)C(=O)O)c1ccccc1 (stereo not drawn),15.2% (inactive)
6,CCOc1ccc(OCC)c(NS(=O)(=O)c2ccc3c(c2)n(C)c(=O)c(=O)n3C)c1,0.5% (inactive)
7,CCOc1ccc(CC(=O)Nc2c(C(N)=O)oc3ccccc23)cc1OCC,5.9% (inactive)
8,CCN(CC)C(=O)c1c[nH]c2ccc(S(=O)(=O)Nc3cc(C)cc(C)c3)cc2c1=O,5.8% (inactive)
9,CS(=O)(=O)N(CC(=O)NC1CCCCC1)c1cccc(Cl)c1,6.8% (inactive)
10,COc1cccc(C(=O)Nc2ccccc2N2CCCC2)c1,9.9% (inactive)
11,O=C(Cn1cc2c(n1)CCCCC2)NCc1ccccc1,9.1% (inactive)
12,Cc1ccc(NC2CC(=O)N(c3ccc(N4CCCCC4)cc3)C2=O)cc1 (stereo not drawn),6.6% (inactive)
13,COc1ccc(CC(=O)Nc2cccc(-c3nnc(-c4ccccc4)o3)c2)cc1OC,6.4% (inactive)
14,O=C(Nc1ccccc1)NC1(C(=O)NCc2ccc3c(c2)OCO3)CCCCC1,-0.2% (inactive)
15,COc1cc(C2c3c(oc4c(C)cc(C)cc4c3=O)C(=O)N2Cc2cccnc2)cc(OC)c1OC (stereo not drawn),4.1% (inactive)
16,Cc1ccc(-c2nc(CS(=O)CC(=O)NCc3ccccn3)c(C)o2)cc1 (stereo not drawn),-7.5% (inactive)
17,CN(C)/C=N/c1nc2ccc3c(c2s1)CCCC3,12.3% (inactive)
18,COc1ccc(N2CCN(CC(=O)Nc3cc4c(cc3C(C)=O)OCO4)CC2)cc1,3.8% (inactive)
19,CSc1ccccc1C(=O)NCc1ccc2c(c1)OCO2,7.3% (inactive)
20,O=C(Nc1ccccc1)N(C1=NCCCCS1)c1ccccc1,8.3% (inactive)
21,C=C(C)Cn1c(SCC(=O)O)nnc1-c1ccc(C(C)(C)C)cc1,10.6% (inactive)
22,Nc1c(S(=O)(=O)c2cccc(Cl)c2)c2nc3ccccc3nc2n1/N=C/c1ccc(O)c(O)c1,11.3% (inactive)
23,CSC1=C(C#N)C(c2cccs2)CC(=O)N1C (stereo not drawn),10.5% (inactive)
